The assay is described as follows: cell-free HIV fusion peptide-binding blockers – biochemical, uHTS, fluorescence dequenching, primary screen (AID 1986). As to conditions: 30 min, stronger effect = higher value.
[1] abbreviates: measured here: repeat confirmation average inhibition, at 18.6 µM.

A word on the inhibition: it is the relative decrease from the control value, in per cent.

Out of some 290,000 compounds screened, about 890 (0.31%) were called active. This is one part of a sample in which actives are shown more often than they occur. Rule as the data show it: active = inhibition mostly above about 52% (no sharp cut-off); inactive = mostly below about 76%.

`COC(=O)c1cc(C(=O)c2ccccc2)n2c(=O)/c(=C\N(C)C)sc12`: under “at 20 µM”, the inhibition was 2.2% (inactive).

With `Cc1ccccc1C(=NC(=O)c1ccccc1)c1ccccc1`, the inhibition (at 20 µM) was 0.6% (inactive). `O=C(NN=C1C2CC3CC(C2)CC1C3)c1cccc(S(=O)(=O)N2CCOCC2)c1`: the inhibition (at 20 µM) was 2.1% (inactive). Regarding `COc1ccc(OC)c(C2Nc3c(Cl)ccc(C(=O)O)c3C3C=CCC32)c1` (stereo unspecified), the inhibition (at 20 µM) was 38.2% (inactive). On to `CC(=O)CC(c1ccc([N+](=O)[O-])cc1)c1c(O)c2ccccc2oc1=O` (stereo unspecified), for which the inhibition (at 20 µM) was 3.8% (inactive). Turning to `Cc1cc(N2CCCC2)ccc1/C=C1\NC(=S)N(C)C1=O`, the inhibition (at 20 µM) is 94.7% (active). On the same count and under the same terms, to `COc1ccc(C(=O)NC2CCCCCC2)cc1OC1CCN(C(C)=O)CC1` belongs 0% (inactive); to `CCN(CC)C(=O)Cn1cc(S(=O)(=O)CC(=O)Nc2cc(OC)ccc2OC)c2ccccc21`, -1.7% (inactive); to `O=[N+]([O-])c1ccc(N2N=C(c3ccccc3)CC2c2ccccc2O)cc1` (stereo unspecified), 38.9% (inactive). Still for that read-out and setting: to `S=C(NCc1ccccn1)Nc1ccccc1Cl` belongs 1.2% (inactive). As for `COc1cc(/C=C2/C(=O)NN(c3ccc(Cl)c(Cl)c3)C2=O)cc([N+](=O)[O-])c1O`, the inhibition (at 20 µM) is 50.8% (active).

Regarding `O=C(c1ccccc1)N1N=C(c2ccccc2)CC1c1ccccc1` (stereo unspecified), for the setting “at 20 µM”, the inhibition is 1.1% (inactive). Still for that read-out and setting: the figure for `COC(=O)[C@H](Cc1ccccc1)NC(=O)N1Cc2ccccc2C[C@H]1C(=O)OC` is 1.3% (inactive); for `CN(C)S(=O)(=O)c1cccc(-n2sc3ccccc3c2=O)c1` it is -1.2% (inactive); for `CCOc1ccc(/C=C2\N=C(c3cccs3)OC2=O)cc1OC` it is 6.4% (inactive).

In the case of `COc1cc2ccccc2cc1C(=O)NC(=S)Nc1cccc(C(=O)O)c1`, the inhibition (at 20 µM) is 58.8% (active). Still for that read-out and setting: the figure for `Cc1ccc(C)c(S(=O)(=O)N2CCN(C(=O)c3ccc(N4CCCC4)c([N+](=O)[O-])c3)CC2)c1` is 0.3% (inactive); for `CCOC(=O)c1oc2ccccc2c1NC(=O)C1CCCCC1` it is 2.3% (inactive). For the compound `CC(C)(C)c1ccc(NC(=O)C2CCCN(c3cnccn3)C2)cc1` (stereo unspecified), the inhibition (at 20 µM) was -0.1% (inactive). For `COc1ccc2c(CC(=O)Nc3ccc(N4CCOCC4)cc3)coc2c1`, the inhibition (at 20 µM) was -1.8% (inactive). On to `N#Cc1c(N)oc(-c2ccco2)c1-c1ccco1`, for which the inhibition (at 20 µM) was 2.6% (inactive). In the case of `O=C(O)Cn1c2ccccc2c2ccccc21`, the inhibition (at 20 µM) was -1% (inactive).

For the compound `COc1ccc([N+](=O)[O-])cc1/C=N/NC(=O)/C(=C\c1cccs1)NC(=O)c1ccccc1`, the inhibition (at 20 µM) was -1.3% (inactive). Take `CCN(CC)c1ccc2cc(C(N)=O)/c(=N\NC(=O)c3ccncc3)oc2c1`: the inhibition runs as follows: (at 20 µM) 97.7% (active); under setting [1], 54.3%. Consider `COc1ccc(/C=C(\C#N)c2nc3ccc(C)cc3[nH]2)cc1Oc1ccc(C(F)(F)F)cc1[N+](=O)[O-]`, for which the inhibition (at 20 µM) is 10% (inactive).

On to `N#C/C(=N\Nc1ccc(S(=O)(=O)N2CCCCCC2)cc1)C(N)=S`, for which, under “at 20 µM”, the inhibition is 9.5% (inactive). Regarding `Cn1c(=O)c2cc(S(=O)(=O)NCCC(=O)NC3CCCCCCC3)ccc2n(C)c1=O`, the inhibition (at 20 µM) was 70.9% (active). In the case of `CCOC(=O)C1CCN(C(=O)c2cc3cc4ccc(OC)cc4nc3o2)CC1`, under “at 20 µM”, the inhibition is -0.9% (inactive). Still for that read-out and setting: to `COc1ccc(C(=O)N2C(=S)NC(=O)/C2=C\c2ccc(C)cc2)cc1` belongs 43.1% (inactive); to `O=C(Nc1nnc(C2CC2)s1)C1CC(=O)N(c2ccc3c(c2)OCCO3)C1` (stereo unspecified), 16.4% (inactive). As for `O=C1NC(=S)S/C1=C/c1ccc(N2CCOCC2)o1`, the inhibition (at 20 µM) was 18.7% (inactive). Turning to `O=C(Nc1nnc(-c2ccco2)s1)C1CCCCC1`, the inhibition (at 20 µM) is 2.3% (inactive). Turning to `O=C(O)CN1C(=O)/C(=C/c2ccc(N3CCCCC3)o2)SC1=S`, the inhibition (at 20 µM) is 7.4% (inactive).

As for `COc1ccc2nc(NC(=O)Cn3cnc4c(=O)n(C)c(=O)n(C)c43)sc2c1`, the inhibition (at 20 µM) was 4% (inactive). Consider `Cc1nn(-c2ccccc2)c(N2CCCC2)c1/C=N/Nc1ccc(S(=O)(=O)Nc2ccccc2)cc1[N+](=O)[O-]`, for which the inhibition (at 20 µM) was -3.9% (inactive). Turning to `CC(C)N1CC=C2C(C#N)=C(N)C(C#N)(C#N)[C@H](c3ccoc3)[C@H]2C1`, the inhibition (at 20 µM) is 123% (active). Consider `Cc1[nH]n(-c2ccccc2)c(=O)c1/C=C1/C=c2ccccc2=N1`, for which, for the setting “at 20 µM”, the inhibition was -2.5% (inactive).

Regarding `COc1ccc(NC(=O)c2ccccc2OCc2c(C)noc2C)cc1OC`, the inhibition (at 20 µM) was 2.3% (inactive). As for `CCC(C)NC(=O)CN1C(=O)NC2NC(=O)NC21` (stereo unspecified), the inhibition (at 20 µM) was 0.8% (inactive). For the compound `CCOC(=O)C1CCN(C(=O)Nc2ccc3nc(C)c(C)nc3c2)CC1`, the inhibition (at 20 µM) is 0.1% (inactive).

On to `CCn1ncc(Cl)c1C(=O)Nc1cc([N+](=O)[O-])ccc1OC`, for which, under “at 20 µM”, the inhibition is 0.4% (inactive).

`COC(=O)Nc1sc2c(c1C(N)=O)CCC(C)C2` (stereo unspecified): the inhibition (at 20 µM) was 0.2% (inactive). On to `CCC1C/C(=C/c2ccco2)C(=O)/C(=C/c2ccco2)C1` (stereo unspecified), for which the inhibition was 68.9% (inactive) (at 20 µM) and 0.1% under setting [1]. Turning to `Nc1c(C2=NCCO2)nnn1Cc1ccccc1`, the inhibition (at 20 µM) is -0.3% (inactive). Consider `CC(C)C[C@@H](COc1ccccc1)N1CCN(C)CCC1=O`, for which, for the setting “at 20 µM”, the inhibition is 1.1% (inactive). With `S=C(NCCc1ccccc1)NC1CC2CCC(C1)N2Cc1ccccc1` (stereo unspecified), the inhibition (at 20 µM) is -0.5% (inactive). Still for that read-out and setting: the figure for `COc1ccc(CCN2CCCn3c2nc2c3c(=O)n(CC(C)C)c(=O)n2C)cc1OC` is 0.5% (inactive); for `COc1ccc(NC(=S)N(Cc2cccnc2)Cc2ccco2)cc1` it is -0.6% (inactive). For the compound `O=C(OC1CCCCC1)c1ccc2c(c1)C1C=CCC1C(C(=O)O)N2` (stereo unspecified), the inhibition (at 20 µM) was 56.1% (active).

With `O=C(O)c1cc(-c2ccc(/C=c3\sc4nc5ccc(Br)cc5n4c3=O)o2)ccc1Cl`, the inhibition (at 20 µM) was 68.1% (active). Turning to `CCCCCCn1ccc(=N)cc1`, under “at 20 µM”, the inhibition was -2% (inactive).

Consider `NC(=O)c1c(Nc2nc3c(F)cccc3s2)sc2c1CCCC2`, for which, under “at 20 µM”, the inhibition is 59.5% (active). Take `CC1CC(=O)c2c(cc3c(-c4c(O)cc(O)c5c(O)c6c(cc45)OC(C)CC6=O)c(O)cc(O)c3c2O)O1` (stereo unspecified): the inhibition (at 20 µM) was 56.7% (active).

In the case of `COC(=O)c1cccc(NC(=O)/C=C/c2ccc([N+](=O)[O-])cc2)c1`, the inhibition (at 20 µM) was 0.8% (inactive). As for `O=C(CCCCCN1C(=O)c2ccccc2C1=O)Nc1ccc(C(=O)O)cc1`, for the setting “at 20 µM”, the inhibition is -1% (inactive).

As to `CCOc1ccc(C2C(C(=O)c3ccco3)=C(O)C(=O)N2Cc2cccnc2)cc1` (stereo unspecified), the inhibition (at 20 µM) is 0.5% (inactive). As to `Cc1ccc(/C=C2/SC(=S)N(C3CCCCC3)C2=O)o1`, the inhibition (at 20 µM) is 32.1% (inactive). As to `CCCN(C(=O)COc1ccc(Cl)cc1Cl)c1c(N)n(Cc2ccccc2)c(=O)[nH]c1=O`, the inhibition (at 20 µM) is 5.9% (inactive). On to `COc1ccccc1/C=C(/C(=O)NCCCn1ccnc1)c1ccccc1`, for which the inhibition (at 20 µM) was 0.9% (inactive). Consider `CC(C)(C)NC(=O)NC(=O)COC(=O)c1cccc(NS(=O)(=O)c2ccc(F)c(F)c2)c1`, for which the inhibition (at 20 µM) is 5.9% (inactive). On to `CC1(C)CCCC2=C1CC1C(=O)N(Cc3cccnc3)C(=O)C1C2` (stereo unspecified), for which, for the setting “at 20 µM”, the inhibition was 1.5% (inactive). Consider `Nc1c(C(=O)N/N=C/c2cccnc2)oc2nc(-c3ccccc3)cc(-c3ccco3)c12`, for which the inhibition (at 20 µM) is 32.7% (inactive). Turning to `O=C(O)CCN1C(=O)/C(=C\c2ccc(-c3nc4ccccc4s3)o2)SC1=S`, where the note is “at 20 µM”, the inhibition was 73.9% (active).

Turning to `Clc1ccc(-c2cnn3c(-c4ccncc4)ccnc23)cc1`, for the setting “at 20 µM”, the inhibition is -1.1% (inactive). For the compound `Cc1cc(NC(=S)N(Cc2ccc(Br)cc2)Cc2ccc(C(=O)O)cc2)ccc1Cl`, the inhibition (at 20 µM) was 59.2% (active).

As for `CSC1=NSC2=NC(=O)/C(=C/c3coc4ccc(O)cc4c3=O)C(=N)N12`, the inhibition (at 20 µM) is 57.5% (active). As for `COc1ccc2c(c1OC)C[N+]1([O-])CCc3cc4c(cc3C1C2)OCO4` (stereo unspecified), the inhibition (at 20 µM) was -1.5% (inactive). As for `CCCC1=NN2C(=N)/C(=C\c3ccc(SCc4ccco4)o3)C(=O)N=C2S1`, the inhibition (at 20 µM) is -0.5% (inactive).

With `O=C(O)c1cc(-c2ccco2)nn1-c1cccc(Cl)c1`, the inhibition (at 20 µM) is 74.3% (active).

As to `Cc1ccc(/C=N/NC(=O)c2cc3c(ccc4ccccc43)o2)o1`, the inhibition (at 20 µM) is -1.7% (inactive). As for `COc1cc(CO)cc(Br)c1OCC(=O)O`, the inhibition (at 20 µM) is 0% (inactive). Turning to `N=C1/C(=C\c2coc3ccccc3c2=O)C(=O)N=C2SC=CN12`, the inhibition (at 20 µM) is 146% (inactive).

As for `CCOC(=O)C(C)N1C(=O)S/C(=C\c2ccc(-c3ccccc3C(=O)O)o2)C1=O` (stereo unspecified), where the note is “at 20 µM”, the inhibition is 22.7% (inactive).

`CCOC(=O)c1ccc(NC(=S)NCC(O)c2ccccc2)cc1` (stereo unspecified): the inhibition (at 20 µM) was 8.7% (inactive). In the case of `COc1ccc(/C=C/c2cccc[n+]2C)c(O)c1`, the inhibition (at 20 µM) was 2.7% (inactive). Same read-out and setting: to `CCOC(=O)C1=C(COC(=O)C2(C)CC2(Cl)Cl)NC(=O)NC1c1ccccc1` (stereo unspecified) belongs -1.7% (inactive). `CCOc1ccc(NC(=O)CSc2ncn[nH]2)c([N+](=O)[O-])c1`: the inhibition (at 20 µM) is 0.8% (inactive).

For the compound `Cc1ccc(S(=O)(=O)/N=C2/NC(=O)/C(=C/c3ccccn3)S2)cc1`, the inhibition (at 20 µM) is 13% (inactive). Turning to `CC(C)(C)c1ccc(C(=O)Nc2sc3c(c2C(=O)O)CCC3)cc1`, for the setting “at 20 µM”, the inhibition is 50.9% (active). As for `N#C/C(=C/c1ccc(N2CCOCC2)o1)C(=O)NC1CCCCC1`, the inhibition (at 20 µM) is 80.5% (active). As for `CCN(CC)S(=O)(=O)c1ccc(NC(=S)NC(=O)C2CCC2)cc1`, the inhibition (at 20 µM) is 0.1% (inactive).

Regarding `O=[N+]([O-])c1cc(Cl)cc(/C=N/Nc2nc3ccccc3s2)c1O`, the inhibition (at 20 µM) was 31.5% (inactive). On the same count and under the same terms, the figure for `COc1ccccc1-c1c(C(F)(F)F)oc2cc(OCC(=O)Nc3ccccc3C(F)(F)F)ccc2c1=O` is 3.1% (inactive); for `Cc1ccc(S(=O)(=O)c2cc3c(=O)n4ccccc4nc3n(CCc3ccccc3)c2=N)cc1` it is 25% (inactive); for `O=C1C(c2cc(=O)c3ccccc3[nH]2)=C(O)c2ccccc21` it is -2.1% (inactive). In the case of `NC(=O)C1CCN(C(c2ccccc2Cl)c2nnnn2CC2CCCO2)CC1` (stereo unspecified), the inhibition (at 20 µM) is 1.1% (inactive).

Consider `Cc1ccc(/C=C(/C#N)C(=O)NC(C)c2ccccc2)o1` (stereo unspecified), for which the inhibition (at 20 µM) was 3.2% (inactive).

In the case of `O=C(CSc1nc(O)cc(=O)[nH]1)N1c2ccccc2Sc2ccccc21`, the inhibition (at 20 µM) is 2.6% (inactive). Turning to `NCCCNc1ccc([N+](=O)[O-])cc1C(F)(F)F`, under “at 20 µM”, the inhibition is 0.6% (inactive). On to `CCN(CC)c1ccc2c(C)c(Cl)c(=O)oc2c1`, for which the inhibition (at 20 µM) was 4.7% (inactive). `O=C(NC1CCCC1)C(c1ccncc1)N(C(=O)c1csnn1)c1ccc(F)cc1` (stereo unspecified): the inhibition (at 20 µM) was 0.5% (inactive). In the case of `N#CC1CC(c2ccc([N+](=O)[O-])cc2)=NN1c1ccc([N+](=O)[O-])cc1` (stereo unspecified), where the note is “at 20 µM”, the inhibition was 83.7% (active). For `COc1ccc(/C=C(\C#N)c2nc3ccccc3[nH]2)cc1O`, where the note is “at 20 µM”, the inhibition is -0.7% (inactive).

With `CC1=NN(c2ccc(C)cc2C)C(=O)C1C(c1ccccc1O)C1C(=O)N(c2ccc(C)cc2C)N=C1C` (stereo unspecified), for the setting “at 20 µM”, the inhibition is 3.7% (inactive).

Source of the values: PubChem BioAssay AID1986 (Sanford-Burnham Center for Chemical Genomics, 2009).
